Experimental data reported in PubChem BioAssay AID1159580 (chemical genetic matrix, 2015).
The whole screen tested about 5,500 compounds, of which about 2,000 (36%) were called active. Another 18% or so got no clear call; they are omitted. No stated cut-off is given here; in the data, active means normalized growth mostly below about 0.91 (no sharp cut-off); inconclusive means no clear call, values can overlap the other calls; inactive means mostly above about 0.92. Some of the results follow.

Experiment: chemical genetic growth profiling, strain panel (AID 1159580);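 further: tested at 20 µM; growth read once vehicle control cultures reached saturation at 30 °C; 1 = growth at the plate median or of vehicle wells; lower values mean less growth of the strain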
Settings: S. cerevisiae deletion strains, growth OD

Measured: normalized growth

c1ccc(-c2ccc(-c3csc(-c4cccnc4)n3)cc2)cc1
inactive: locus YAL013W, strain DEP1, hits give low values 1.01 | locus YBR229C, strain ROT2, hits give low values 1.02 | locus YCL061C, strain MRC1, hits give low values 0.951 | locus YDL101C, strain DUN1, hits give low values 0.972 | locus YDR150W, strain NUM1, hits give low values 1 | locus YEL061C, strain CIN8, hits give low values 1.01 | locus YGR078C, strain PAC10, hits give low values 0.997 | locus YHR030C, strain SLT2, hits give low values 1.04 | locus YHR087W, strain rtc3, hits give low values 1.01 | locus YJL187C, strain SWE1, hits give low values 0.979 | locus YJR043C, strain POL32, hits give low values 0.975 | locus YJR075W, strain HOC1, hits give low values 1.03 | locus YKL190W, strain CNB1, hits give low values 1.02 | locus YLR039C, strain RIC1, hits give low values 1.01 | locus YLR058C, strain SHM2 (second series), hits give low values 1.02 | locus YLR085C, strain ARP6, hits give low values 0.991 | locus YLR262C, strain YPT6, hits give low values 1.09 | locus YML094W, strain GIM5, hits give low values 1 | locus YMR219W, strain ESC1, hits give low values 1.02 | locus YMR263W, strain SAP30, hits give low values 0.992 | locus YMR307W, strain GAS1, hits give low values 0.896 | locus YNL153C, strain GIM3, hits give low values 0.956 | locus YNL298W, strain CLA4 (second series), hits give low values 1.04 | locus YNL322C, strain KRE1, hits give low values 1.03 | locus YNR030W, strain Alg12, hits give low values 1.01 | locus YOL006C, strain TOP1, hits give low values 1.08 | locus YPL055C, strain LGE1, hits give low values 0.944 | locus YPL241C, strain CIN2, hits give low values 0.979 | locus YPR135W, strain CTF4, hits give low values 1.08
